Test results as given in PubChem BioAssay AID540263 (National Center for Advancing Translational Sciences (NCATS), 2011).
About 100 (0.029%) of roughly 340,000 compounds were called active. Another 8% or so got no clear call; they are omitted. Calls come from the whole dose curve. Many of the other results were omitted from the sample, so actives are more common in it than they were.

Target: Importin subunit beta-1 (Homo sapiens) (UniProt Q14974)
Test: qHTS Assay for Inhibitors of Rango (Ran-regulated importin-beta cargo) - Importin beta complex formation;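 note: 0% = DMSO wells and 100% = buffer wells lacking importin beta; nearly all actives have a fitted effect of over 15% in size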
Settings: Rango CFP/YFP FRET sensor + importin beta, 45 min; series mostly up to 92.2 µM; inhibition of complex formation: at the top concentration
Description: NIH Molecular Libraries Probe Production Centers Network [MLPCN] NIH Chemical Genomics Center [NCGC] MLPCN Grant: R03 MH090808-01A1 Assay Submitter (PI): Petr Kalab NCGC Assay Overview: The small GTPase Ran regulates transport of macromolecules between the nucleus and the cytoplasm (nuclear transport) and has important functions in mitotic spindle assembly, nuclear envelope (NE) formation and nuclear pore complex (NPC) assembly. RanGTP gradient is thought to promote spindle assembly by providing a spatial clue to microtubule nucleation and Aurora A activation. Because the localized release and binding of importin alpha cargo relays this spatial clue to SAFs, inhibitors of the Rango - importin beta complex can then be used in further understanding their role in cell cycle specifically in mitosis progression. […] Activation of Aurora A has been linked to different types of cancer and a number of Aurora kinase inhibitors are being developed as potential canter therapeutics therefore, identified inhibitors of this complex could be developed into potential anti-mitotic probes for cancer treatment. Purified recombinant proteins Rango and importin beta were provided by the assay submitter. The assay used a fluorescence resonance energy transfer (FRET) Rango biosensor that contains the IBB of human snurportin 1 flanked by yellow fluorescent protein (EYFP) at the amino terminus and cerulean CFP10 at the carboxy terminus. […] Inhibitors will therefore be identified based on the ability to interfere with the FRET signal decrease. DMSO treated and no importin beta (buffer only) wells were used as negative and positive controls respectively. FRET readings were obtained at two time points. FRET reading prior to importin beta addition (pre-read) were used flag potential compound interference; FRET reading after importin beta addition (post-read) were used to identify inhibitors using the FRET ratio parameter.
NCGC Assay Protocol Summary: Two and a half uL/well of Rango-buffer solution (50 nM Rango, 1x PBS, 1mM DTT, 0.02% Tween-20, 0.1% BSA final concentrations) was dispensed into 1536-well assay plates (Greiner, solid black medium-binding plates) with Aurora Discovery BioRAPTR Flying Reagent Dispenser (FRD; Beckton-Dickenson). Compound solution (23 nL) was transferred to the assay plate using Kalypsys pin tool equipped with a 1536-pin tool and incubated at room temperature for 5 min followed by a FRET pre-read using the PerkinElmer Envision plate reader. Two and a half uL/well of Importin beta - buffer solution (0.125 microM importin beta, 1x PBS, 1mM DTT, 0.02% Tween-20, 0.1% BSA final concentrations) were then added and incubated at room temperature giving a final reaction volume of 5uL. After 45min FRET post-read was obtained via the Envision plate reader using the same optics and settings as the pre-read (CFP/YFP optimized dual optical module D450/D505; excitation mirror CFP 430/24 nm; and emission filters CFP 486/10 nm and YFP 530/10 nm).

Sequence of Importin subunit beta-1 (Homo sapiens) (Q14974 whole entry, looked up): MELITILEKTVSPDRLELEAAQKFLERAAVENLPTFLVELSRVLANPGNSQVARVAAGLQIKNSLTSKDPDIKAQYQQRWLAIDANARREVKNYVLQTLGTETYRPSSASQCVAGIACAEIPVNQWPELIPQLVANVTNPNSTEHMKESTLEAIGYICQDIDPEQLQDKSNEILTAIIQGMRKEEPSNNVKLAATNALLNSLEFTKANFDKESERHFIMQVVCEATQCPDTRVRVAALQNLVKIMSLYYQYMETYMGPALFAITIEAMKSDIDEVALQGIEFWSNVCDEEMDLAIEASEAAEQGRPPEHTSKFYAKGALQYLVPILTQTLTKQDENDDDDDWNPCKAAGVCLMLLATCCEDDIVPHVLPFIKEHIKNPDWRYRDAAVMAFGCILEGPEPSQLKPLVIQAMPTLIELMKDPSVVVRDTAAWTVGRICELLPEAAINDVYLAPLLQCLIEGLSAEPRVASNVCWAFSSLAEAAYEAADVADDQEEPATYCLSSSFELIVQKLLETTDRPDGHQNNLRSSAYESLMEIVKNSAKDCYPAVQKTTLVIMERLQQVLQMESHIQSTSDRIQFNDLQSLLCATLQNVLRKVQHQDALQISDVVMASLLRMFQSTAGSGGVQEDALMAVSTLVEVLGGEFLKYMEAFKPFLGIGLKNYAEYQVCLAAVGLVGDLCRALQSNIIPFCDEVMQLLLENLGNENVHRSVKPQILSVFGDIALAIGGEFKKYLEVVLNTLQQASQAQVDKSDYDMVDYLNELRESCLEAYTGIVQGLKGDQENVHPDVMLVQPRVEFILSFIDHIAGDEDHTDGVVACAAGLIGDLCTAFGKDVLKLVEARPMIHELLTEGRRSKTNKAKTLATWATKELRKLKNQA

Inhibition of complex formation, inactive:
CC(C)=CCc1ccc(O)c(=O)cc1C(C)C -0.975%
O=C(Nc1ccc2ccccc2c1[N+](=O)[O-])c1ccccc1 3.45%
COc1ccc(Cl)cc1C=CC=NNC(=O)c1ccncc1 4.63%
CC(C)(C)OC(=O)N1CCC(C(=O)Nc2cccc(C(=O)NCCc3ccccc3)c2)CC1 1.14%
COC1=CC(=O)OC(C)(c2ccccc2)C1 (centres undefined) -1.43%
Cc1ccc(Nc2c(O)nc[nH]c2=O)cc1C -7.42%
CCCN(CC(=O)Nc1ccccc1C)C(=O)c1ccc(OCC(=O)N2CCOCC2)c(OCC)c1 -0.312%
COc1ccc(-c2ccc3c(c2)[C@@H]2C[C@H](N(C)S(=O)(=O)c4ccccc4)[C@H]([C@H](C)O)C(=O)N2CC3)cc1 -1.31%
CC1(C)N=C(N)NC(Nc2ccc(Cl)cc2)=N1 2.24%
CN(C(=O)c1cccc(NC(=O)Cc2ccc(NC(=O)C3CCN(C(=O)C4CCCCC4)CC3)cc2)c1)C1CCC1 -2.04%
CC(C)(C)c1nnc2sc(SCC(O)=C(C#N)c3nc4ccccc4[nH]3)nn2c1=O 0.14%
Cc1ccc(S(=O)(=O)N2CCN(C(=O)c3cc(S(=O)(=O)N4CCOCC4)ccc3F)CC2)cc1 -3.27%
Cc1nn(-c2ncccn2)c2c1C(=O)CC(C)(C)C2Br (centres undefined) -3.68%
CCN(CC(=O)Nc1c(F)cccc1F)C(=O)Cc1cccs1 -5.32%
NC(=O)c1ccc(N2CCCC2)nc1 0.637%
COc1cc2[nH]c(O)c(C=O)c2cc1OC -0.216%
CC/C(=C\c1ccc(Cl)cc1)c1ccncc1 0.876%
COc1ccc(Cl)cc1C=CC=Nc1ccc(S(N)(=O)=O)cc1 -2.29%
COc1ccc(CCNC(=O)c2ccc(NC(=O)CC3SC(N4CCCCC4)=NC3=O)cc2)cc1OC (centres undefined) -3.12%
CSCCC(NC(=O)COc1ccccc1)C(=O)N1CCN(c2cccc(C(F)(F)F)c2)CC1 (centres undefined) 4.24%
CCCCN1CC(COc2ccccc2)Oc2cccc(F)c2S1(=O)=O (centres undefined) 2.87%
O=C(NN=Cc1ccccc1)c1ccccc1 -2.28%
O=C(Nc1c(Br)cc2c(c1Br)Cc1cc([N+](=O)[O-])ccc1-2)C(Cl)Cl -0.563%
CC(=O)OC1CCC2C3CCC4=C(CC(F)C(=O)C4)C3CCC12C (centres undefined) -1.03%
O=[N+]([O-])c1ccc(COc2ccccc2CN2CCOCC2)cc1 3.71%
COc1cccc(CC(=NO)c2cccc(OC)c2)c1 -0.088%
NC(=O)C1(Nc2ccc(-c3ccccc3)cc2)CCCC1 0.958%
O=C(O)C(=Cc1ccccc1[N+](=O)[O-])c1ccccc1 -0.207%
CCOC(=O)c1ccccc1NC(=O)CSc1nc2c(sc(=S)n2CC)c(=O)[nH]1 0.302%
O=C(CCCCCCCC(=O)N1CCCCC1)N1CCCCC1 -2.28%
Nc1cc2c(cc1Br)-c1ccc(F)cc1C2=O -2.11%
O=C1NC(c2ccccc2)Cc2ccncc21 (centres undefined) 0.404%
Cc1ccc(OCCNC(=O)c2cccc(S(=O)(=O)N3CCN(Cc4ccccc4)CC3)c2)cc1 3.25%
O=C1CC(c2ccccc2)C(c2ccccc2)=NN1 (centres undefined) -1.44%
Nc1ccc2c(c1)C(=Cc1cccnc1)c1ccccc1-2 -0.161%
Oc1ccc(-c2nc3ccccc3nc2-c2ccc(O)cc2O)c(O)c1 1.75%
O=C(Nc1ccccc1)Oc1cccc2cccnc12 -0.849%
O=[N+]([O-])c1ccc(NS(=O)(=O)c2ccccc2)c(Cl)c1 -1.29%
O=C(Cc1ccc(Cl)cc1)c1ccccc1 3.5%
O=C1C(=O)N(c2ccccc2)C(c2ccccc2)C1c1ccccc1 (centres undefined) 2.65%
Cc1cc([N+](=O)[O-])ccc1NS(=O)(=O)c1ccccc1 2.79%
O=C(c1ccc2c(c1)C(=O)N(Cc1ccncc1)C2=O)N1CCN(S(=O)(=O)c2ccc(OC(F)(F)F)cc2)CC1 5.12%
O=S(=O)(Cc1ccc(Cl)cc1Cl)c1ccc(Cl)cc1 -2.04%
Cc1c(NS(=O)(=O)c2cccc(C(=O)Nc3ccc(SC(F)F)cc3)c2)c(=O)n(-c2ccccc2)n1C -1.93%
C[n+]1cccc(C(=O)O)c1 8.24%
CCCCN(C(=O)c1cccc(N2C(=O)c3ccccc3C2=O)c1)c1c(N)n(CCCC)c(=O)[nH]c1=O -5.63%
CSCCC(NS(=O)(=O)c1ccc(C)cc1)C(=O)N(C)CC(=O)Nc1ccccc1Br (centres undefined) -2.58%
COc1ccccc1NC(=O)N(O)C1(C#N)CCCCC1 6.65%
O=C(Nc1c[nH]c(=O)[nH]c1=O)OCc1ccccc1 -3.52%
COc1cc2c(cc1OC)C(Cc1cc(OC)c(OC)cc1[N+](=O)[O-])=NCC2 -4.04%
CN(O)C(=S)c1ccccc1 0.436%
Cc1ccc(S(=O)(=O)c2cc3c(=O)n4cccc(C)c4nc3n(CCc3ccccc3)c2=N)cc1C -0.419%
O=C1OC(Oc2ccc(Br)cc2)(c2ccccc2)c2ccccc21 (centres undefined) 4.41%
N#CC1(Nc2ccc(-c3ccc(Cl)cc3)cc2)CCCC1 -0.935%
